# SMARCA2 act = increases SMARCA2 function in MMTV reporter cells | MG213 cells, MMTV-luciferase reporter, dexamethasone, overnight | activation, % at 9.1 µM | actives 1% (n = 370,000); in the data active = activation above about 7.8%
# GAA850 FXN act = increases GAA850 frataxin promoter reporter activity | AID 540364 | actives 0.56% (n = 360,000) | HEK293 lucGAA850 FXN promoter luciferase reporter, 24 h; percent of 10 µM SAHA response | activation, % at 6 µM;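 active = activation above the average of all compounds screened plus 3 SD, cutoff fixed separately per campaign, cut at about 7.5% in these data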
# GalR3 antag = blocks the human galanin receptor 3; O60755; HEK293 GalR3-CNG cAMP membrane potential fluorescence; galR3 body fused to GalR1 C-terminus; inhibition, % at 3 µM; actives 0.44% (n = 360,000); AID 651719;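 active = inhibition above the screen-wide average plus 3 SD, cut at about 13% in these data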;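 also: forskolin and galanin both at EC90 stimulate the cells; cAMP rise reported by CNG channel membrane potential dye signal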
# Target sequence (O60755 1-299 limits assumed): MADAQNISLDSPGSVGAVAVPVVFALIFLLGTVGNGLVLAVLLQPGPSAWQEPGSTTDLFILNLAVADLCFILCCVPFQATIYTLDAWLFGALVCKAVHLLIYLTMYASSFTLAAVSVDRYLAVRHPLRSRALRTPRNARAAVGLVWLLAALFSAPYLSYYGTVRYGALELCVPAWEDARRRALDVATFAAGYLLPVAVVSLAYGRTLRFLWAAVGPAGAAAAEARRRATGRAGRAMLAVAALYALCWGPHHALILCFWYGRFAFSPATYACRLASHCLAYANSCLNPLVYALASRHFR
# Hsp70 act = Hsp70 transcriptional activation, primary screen; HeLa Hsp70 promoter luciferase reporter, luminescence; scaled: vehicle 0, proteasome-inhibitor control 100%; activation, % at 10 µM; actives 0.04% (n = 200,000); AID 1203;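 active = activation above the mean across all tested compounds plus 3 SD, cutoff set per campaign, cut at about 5.5% in these data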
# HIF activator = HIF pathway transcriptional activation. AID 1910. actives 0.32% (n = 300,000). activation, % at 7.5 µM (by protocol). U2OS HRE-luciferase reporter, luminescence; normalized: DMSO 0%, desferrioxamine 100%;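 active = mean activation of at least 10% of the iron chelator positive control signal, with at least half of replicates also reaching 10%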
# Hits are given with their value; 0 = inactive; - = not tested or not shown. Sampled rows, rich in hits. Any-hit rate of the full collection: about 2.2%.
SMILES,SMARCA2 act,GAA850 FXN act,GalR3 antag,Hsp70 act,HIF activator
CC(C)NC(=O)c1ccc2c3n(nc2c1)-c1ccc(Cl)cc1CO3,0,0,0,-,0
CCc1ccc(-c2ccc(C(=O)O)cc2)nc1,7.8,0,0,0,0
CCN(CC)CCC=C(c1cccs1)c1cccs1,7.9,0,0,-,-
COCCNC(=S)N/N=C/c1ccccc1C(=O)O,0,0,0,0,0
COc1cccc(CNC(=O)[C@H]2CCCN2C(=O)[C@H]2CCCN2C(=O)c2ccc(C)c(C)c2)c1,0,-,0,-,-
Oc1c(C(Nc2cccc(C(F)(F)F)c2)c2ccncc2)ccc2cccnc12 (stereo not given),0,0,0,0,24
CCS(=O)(=O)Nc1cccc(-c2nc3cccnc3s2)c1,0,0,0,-,0
C=CCN1C(=O)[C@H](CC(=O)NCC2CCCCC2)[C@@]2(C(=O)OCC)CCCC=C12,0,-,-,-,-
COc1ccc(-n2c(C)cc(=O)c3c2CC(C)(C)CC3=O)cc1,7.9,0,0,0,0
O=C(Nc1ccc2nc3n(c(=O)c2c1)CCCC3)c1ccccc1F,0,0,0,-,0
Cc1cc(C)c2nc(NNC(=O)c3ccc(S(=O)(=O)N4CCc5ccccc5C4)cc3)sc2c1,0,0,-,0,22
COc1ccc(CN2C(=O)c3ccccc3C2c2nnnn2C(C)C)cc1OC (stereo not given),7.8,-,0,-,-
CCC(=O)c1ccc(N2CCN(C(=O)c3ccc(Br)cc3)CC2)c(F)c1,0,0,0,0,86
Cc1ccccc1C(=O)NC1CCCCN(Cc2cccc(F)c2)C1=O (stereo not given),0,-,-,-,-
COc1ccc(CC(=O)NNC(=S)NCC2CC2)cc1OC,0,0,0,-,30
O=C(Nc1ccccc1Cl)OC1CC2CC1[C@H]1CCCCN1[C@H]2Cc1ccccc1 (stereo not given in full),0,-,-,-,-
O=C(NC1CCCC1)C1(C(=O)C2CC2)CC(c2ccccc2C(F)(F)F)=NO1 (stereo not given),0,-,-,-,-
COc1ccc(C(=O)c2sc(Nc3ccccc3)nc2N)cc1,0,0,0,-,0
CCOC(=O)c1sc(NC(=O)Nc2ccccc2F)nc1C,0,0,0,0,0
O=C(NC(C(=O)N/N=C/c1ccccn1)c1n[nH]c(=O)c2ccccc12)c1ccccc1 (stereo not given),7.9,0,0,-,0
OC1=C(O)c2nc3cc(F)ccc3nc21,0,0,0,-,0
CS(=O)(=O)c1ccc(C(=O)OCC(=O)NC23CC4CC(CC(C4)C2)C3)cc1[N+](=O)[O-],0,12,0,0,0
O=C1[C@H]2[C@@H](c3ccc(F)cc3)N3C(=O)N(c4ccccc4)C(=O)[C@@]3(Cc3ccc(Cl)cc3)[C@H]2C(=O)N1C1CCCCC1,0,11,0,-,0
O=C(NCCc1ccccc1)c1nc2ncccn2n1,0,0,0,0,0
COC(=O)[C@]12C[C@H](CC(=O)N3CCOCC3)C(=O)N(Cc3ccco3)C1=C[C@H](C1CCCC1)O[C@@H]2C,0,-,-,-,-
SMILES,SMARCA2 act,GAA850 FXN act,GalR3 antag,Hsp70 act,HIF activator
Cc1cccnc1NS(=O)(=O)c1ccccc1,7.9,0,0,-,-
COC(=O)[C@]12C[C@H](CC(=O)NCCCN3CCCC3=O)C(=O)N(Cc3cccc4ccccc34)C1=C[C@H](C(C)(C)C)O[C@@H]2C,0,-,-,-,-
FC(F)Oc1ccc(NC(=S)Nc2ccc3cn[nH]c3c2)cc1,0,0,0,-,9.8
O=C(NCCN1CCC(Cc2ccccc2)CC1)C1CCCN(S(=O)(=O)c2ccc([N+](=O)[O-])cc2)C1 (stereo not given),0,-,-,-,-
CN(C)c1ccc(CNC(=O)CCS(=O)(=O)c2ccc3c(c2)oc(=O)n3C)cc1,0,0,0,-,33
Oc1ccc(/C=N/Nc2ncc(Br)cn2)c(O)c1,0,0,0,0,19
O=C(CSc1nnc(-c2ccccn2)n1-c1ccc(Cl)cc1)Nc1ccc(S(=O)(=O)Nc2nccs2)cc1,0,-,-,-,-
CCCCCOc1ccc(/C=N/NC(=O)CSc2nnc(-c3ccc(OC)cc3)n2-c2ccc(C)cc2)cc1,0,-,-,-,-
Cc1ccc(NC(=S)NNC(=S)Nc2ccc(C)cc2)cc1,0,0,0,-,-
CCn1cnc2cc(NC(=O)c3ccc(C)cc3)ccc21,7.9,0,0,-,0
COc1ccc(Cl)cc1C(=O)O/N=C(\N)c1ccccn1,7.8,0,0,-,0
Cc1ccccc1C(=O)N(C)[C@H]1C[C@H]2c3[nH]c4c(-c5ccccc5)cccc4c3CCN2C(=O)[C@H]1[C@H](C)O,0,-,0,-,-
CC(=O)c1cccc(Nc2nc(-c3cccc([N+](=O)[O-])c3)cs2)c1,0,8.0,0,0,0
